TRPV1 PAM – potentiators of human vanilloid receptor 1 (TRPV1). potentiation, % at 8.33 µM. TRPV1-expressing cells, Fluo-8 calcium influx, capsaicin EC20 potentiation. 320,000 tested, 0.02% active; in the data active = potentiation above about 80%; inconclusive = between about 30% and that limit; also: 0% is about no effect
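TRPV1-expressing cells were cultured overnight at 35.5C and loaded with Fluo-8 calcium dye for 40 to 90 min at room temperature. After a 10 s baseline, compound was added and calcium influx was read kinetically for 3 min (ex 480/em 520 nm).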
TRPML1 blocker – blocks the human TRPML1 channel. activity change, negative = inhibition, % (test concentration not listed). 390,000 tested, 0.02% active. Q9GZU1. TRPML1-inducible cells, Ca2+ dye fluorescence, FDSS; active compounds read low; inhibition of EC80 agonist-evoked calcium signal; in the data active = activity change below about -50%; inconclusive = between about -30% and that limit;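 also: stimulus is agonist 54-4 at its EC80 concentration; % is scaled to controls: 0 for no effect and ±100 for the full control effect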
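Calcium fluorescence in TRPML1-DL cells induced overnight with Tet: a 110 s read after compound pin addition, then a 110 s antagonist read after challenge with 54-4 at 4 uM final (EC80).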
RGS4 inh – inhibitors of human regulator of G protein signaling 4 | P49798 | Transcreener GDP fluorescence polarization, RGS4-accelerated GTP hydrolysis | Potency, µM (doses to about 114 µM), inactives show top-dose activity change, negative = inhibition, most hits filed as inhibitors | 390,000 tested, 0.039% active | AID 504845; also: potency is read from the fitted curve at half-maximal effect; % is scaled to controls: 0 for no effect and ±100 for the full control effect; nearly all actives have a fitted effect of over 75% in size
Target sequence (P49798 whole entry, looked up): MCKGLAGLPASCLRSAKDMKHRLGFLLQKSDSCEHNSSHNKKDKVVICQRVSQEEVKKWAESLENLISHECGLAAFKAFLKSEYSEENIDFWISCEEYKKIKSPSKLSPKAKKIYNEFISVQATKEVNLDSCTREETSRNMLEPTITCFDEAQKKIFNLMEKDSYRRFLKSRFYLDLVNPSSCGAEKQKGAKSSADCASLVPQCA
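MLSMR compounds (23 nl, pin-transferred) preincubated 10 min at room temperature with a 500nM (2x) first reagent, then RGS4 at 900nM (2x) plus Transcreener GDP mix added; fluorescence polarization (620/688 nm) read before and after 90 min at 30 °C.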
TRPML1 agonist – activates the human TRPML1 channel; Q9GZU1; TRPML1-expressing cells, Ca2+ dye fluorescence, FDSS; activation, % (no concentration beside the values); 410,000 tested, 0.12% active; in the data active = activation above about 50%; inconclusive = mostly about 30% to 49%; also: 0% is about no effect
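In this qHTS format, compounds were pin-transferred onto Ca8-dye-loaded TRPML1-DL cells induced with Tet overnight, and intracellular Ca2+ fluorescence was recorded kinetically for 110 s after a 10 s baseline. A subsequent 4uM final 54-4 (EC80) addition followed by a second 110 s read served as the antagonist phase.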
TRPV1 agonist – human TRPV1 agonism; Q8NER1; TRPV1-expressing cells, Fluo-8 calcium influx, agonist mode; activation, % at 8.33 µM; 320,000 tested, 0.19% active; in the data active = activation above about 80%; inconclusive = between about 30% and that limit; also: 0% is about no effect
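TRPV1-expressing cells were cultured overnight at 35.5C and loaded with Fluo-8 calcium dye for 40 to 90 min at room temperature. After a 10 s baseline, compound was added and calcium influx was read kinetically for 3 min (ex 480/em 520 nm).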
AT treatment – potential ataxia-telangiectasia treatment; F2112 A-T fibroblasts, KAP-1 phosphorylation AlphaLISA; neocarzinostatin DNA damage 30 min before lysis; Potency, µM (series often up to 57.5 µM), inactives show top-dose activation, most hits filed as activators; 320,000 tested, 0.19% active; also: potency is read from the fitted curve at half-maximal effect; % of control where 0% means no effect; nearly all actives have a fitted effect of over 45% in size
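ATM-like activity read as KAP-1 phosphorylation via AlphaLISA donor/acceptor antibody pairs after lysis and 6 hr at 25C. Cells were ATM-null patient fibroblasts (F2112, hTERT), dosed 60 min, then exposed to the DSB inducer NCS for 30 min.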
The depositor's hits bear a star; [ ] = dose if it differs, or a comment. Rows were chosen to be rich in hits. Some 0.5% of all compounds tested hit in one or more screens of this group. Unless noted, calls follow the shape of the dose curve; as a rule, active = well fitted curve in the direction sought with a large enough effect; inconclusive = small, poorly fitted or top-dose-only effect, or another doubt; inactive = no such curve, though single readings can be large; an effect the other way counts as inactive or inconclusive.

`N#C/C(=C\c1ccc(-c2cc(Cl)ccc2Cl)o1)C(=O)Nc1cccc2ncccc12` gave RGS4 inh 3µM*.
`CCC(=O)Nc1cccc(C2=NN(c3ccccc3)C(c3ccc(OC)cc3)C2)c1` (stereo unspecified) gave TRPV1 PAM 1, TRPML1 blocker -1, RGS4 inh -24%, TRPML1 agonist 0, TRPV1 agonist 5 and AT treatment 22µM*.
`OCc1ccccc1O[C@@H]1O[C@H](CO)[C@@H](O)[C@H](O)[C@H]1O` gave TRPV1 PAM -7, RGS4 inh 8%, TRPV1 agonist 0 and AT treatment 6%.
Screening CSc1nnc2c3c4c(sc3nc(-n3nc(C)cc3C)n12)COC(C)(C)C4 returned TRPV1 PAM 5, TRPML1 blocker 10, RGS4 inh -24%[11.4 µM], TRPML1 agonist 0, TRPV1 agonist 80* and AT treatment -6%.
CCOC(=O)CC1C(=O)NCCN1c1nc2ccc(C)cn2c(=O)c1/C=C1\SC(=S)N(C(C)CC)C1=O (stereo unspecified) was read as TRPV1 PAM -5, TRPV1 agonist 139* and AT treatment -9%.
For CCC(C)c1ccc(NC(=O)COC(=O)CCNC(=O)c2ccco2)cc1 (stereo unspecified) the results were TRPV1 PAM -7, TRPML1 blocker 2, RGS4 inh 4%, TRPML1 agonist 0, TRPV1 agonist 4 and AT treatment -3%.
`COc1ccc(OCCN2CCOCC2)cc1` gave TRPV1 PAM -2, TRPML1 blocker 4, RGS4 inh -6%, TRPML1 agonist 0, TRPV1 agonist 4 and AT treatment 2%.
COc1ccc(O)c(N)c1 was read as TRPV1 PAM 2, TRPV1 agonist -3 and AT treatment -1%.
For CC(C)(C)c1ccc(OCCNC(=O)Cc2ccc(F)cc2)cc1 the results were TRPV1 PAM 9, TRPML1 blocker -13, RGS4 inh -17%, TRPML1 agonist 0, TRPV1 agonist 91* and AT treatment -11%.
Clc1ccccc1Cc1cn2cc(-c3ccccc3)nc2s1 was read as TRPML1 blocker 11, RGS4 inh 8% and TRPML1 agonist 2.
CC(=O)c1sc2nc(C)c3c(c2c1N)CCCC3 was read as TRPV1 PAM 19, TRPML1 blocker -7, RGS4 inh 11%, TRPML1 agonist 1, TRPV1 agonist 3 and AT treatment 35µM*.
O=C(Nc1ccccc1)C1CCCN(C(=O)c2ccc(F)cc2)C1 (stereo unspecified) was read as TRPV1 PAM -11, TRPML1 blocker 9, RGS4 inh -5%, TRPML1 agonist 0, TRPV1 agonist 2 and AT treatment -1%.
Screening CCc1nc(Nc2ccc3c(c2)OCCO3)c2oc3ccccc3c2n1 returned TRPV1 PAM -6, TRPML1 blocker 0, RGS4 inh -41%, TRPML1 agonist 2 and TRPV1 agonist 89*.
Cc1ccc(NC(=O)c2nc(S(C)(=O)=O)ncc2N(Cc2ccc(C(C)(C)C)cc2)Cc2ccco2)cc1C was read as TRPML1 blocker 26, RGS4 inh -31% and TRPML1 agonist 0.
`CC(C)(C)C(=O)NC(=S)NNC(=O)c1ccncc1` gave TRPV1 PAM -3, TRPML1 blocker 5, RGS4 inh 9%, TRPML1 agonist 0, TRPV1 agonist -3 and AT treatment 7%.
`COc1cccc(CN(Cc2ccco2)C(c2ccc(F)cc2)c2nnnn2C(C)(C)C)c1` (stereo unspecified) gave TRPV1 PAM 1, TRPML1 blocker -4, RGS4 inh -16%, TRPML1 agonist 106*, TRPV1 agonist 1 and AT treatment 20%.
`O=C(NCC1COc2ccccc2O1)c1ccc(Br)s1` (stereo unspecified) gave TRPV1 PAM 16, TRPML1 blocker -9, RGS4 inh 0%, TRPML1 agonist 2, TRPV1 agonist 85* and AT treatment -3%.
